Source: the supplement of paper PMC3334620
The full ranking holds about 33,000 sequences; the median of “E-score (-0.5 to 0.5)” is about -0.015, and the highest 2% start at about 0.3. The sample as a whole holds a higher share of the highest values than the screen did.

Molecular target: T1, Abf1 (UniProt P14164)
T1 sequence: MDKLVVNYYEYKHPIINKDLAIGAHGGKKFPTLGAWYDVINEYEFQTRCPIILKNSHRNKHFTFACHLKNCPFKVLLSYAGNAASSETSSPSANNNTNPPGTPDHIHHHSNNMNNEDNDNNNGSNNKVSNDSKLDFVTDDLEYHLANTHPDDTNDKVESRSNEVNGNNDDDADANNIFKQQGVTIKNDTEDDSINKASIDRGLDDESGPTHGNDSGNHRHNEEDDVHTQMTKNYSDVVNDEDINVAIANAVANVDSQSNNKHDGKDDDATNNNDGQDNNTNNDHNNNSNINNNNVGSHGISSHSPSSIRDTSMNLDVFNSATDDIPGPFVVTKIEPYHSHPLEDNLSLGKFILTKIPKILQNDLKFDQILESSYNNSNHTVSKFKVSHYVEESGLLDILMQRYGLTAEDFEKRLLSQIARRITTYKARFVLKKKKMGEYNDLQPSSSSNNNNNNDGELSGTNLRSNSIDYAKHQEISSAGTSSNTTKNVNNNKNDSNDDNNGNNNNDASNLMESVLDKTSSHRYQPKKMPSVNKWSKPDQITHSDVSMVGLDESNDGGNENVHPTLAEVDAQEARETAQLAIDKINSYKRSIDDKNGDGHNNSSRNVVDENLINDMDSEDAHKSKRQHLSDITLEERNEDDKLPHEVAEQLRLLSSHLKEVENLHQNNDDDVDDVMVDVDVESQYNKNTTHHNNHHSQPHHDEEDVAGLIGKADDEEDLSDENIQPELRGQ
Test: PBM E-score (8-mer binding enrichment) (E-score (-0.5 to 0.5)); higher = stronger / more preferred TF binding
Conditions: protein concentration: 200 nM; construct: GST-full length
Procedure, shortened: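 Yeast transcription factors carrying a GST tag, as full-length proteins or DNA-binding domains, were produced by PURExpress in vitro transcription/translation. About 100-200 nM protein was applied to universal all-10-mer Agilent arrays, double-stranded by primer extension on fresh or once-stripped slides. Bound protein was detected with fluorescent anti-GST, and scans were normalised with masliner. The Universal PBM Analysis Suite gave each ungapped eight-base word, pooled with its reverse complement, an E-score, a modified Wilcoxon-Mann-Whitney statistic.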

Sequence	PBM E-score
ATCATACG	0.315
AAGCACCC	-0.201
ATACAAAA	0.0848
CCCATTTC	-0.182
CGATATTC	0.225
ACTCGTTG	-0.00197
CGGACGAG	0.191
ACCTAACC	0.0492
GCACGAAA	0.336
ACGACGCA	0.262
GTGATGTA	0.399
GCCCGAGA	-0.194
CACTGCAA	0.0215
AGATCACC	0.311
GTGATTAA	0.249
ATTAGATC	-0.00144
CGAATGAC	0.312
GGCTCTCA	-0.224
ACTGACAT	0.0708
AAATAATT	0.212
CTACGATC	0.195
TCAGACGA	0.305
CTCAAAAG	-0.0587
ACAGGTAC	-0.146
AGAAACGC	-0.132

Sequence	PBM E-score
CCGTTTGC	-0.0132
ATAAGTGC	0.0214
CTCCTGAC	0.0261
ACCCTACA	-0.153
ACGAAGAC	0.308
AACGGACT	-0.0919
CTCACTGC	-0.0817
CCCGTACC	0.182
ATAGTGGG	-0.075
AAATCACC	0.336
CCGTGAAA	0.381
CTATGCAC	0.178
CCTTATCA	0.236
GCGTCGAA	0.0222
ATACTTTA	0.094
AGCGCCAG	-0.0266
CTGACAAA	0.0266
GCGTACCA	-0.0406
AATACTAC	0.301
AGTACAAA	0.101
GGTGACGA	0.276
GAATCCCA	-0.00947
ATATGTCA	0.289
ATTTATAA	0.176
CGATGACA	0.319

Sequence	PBM E-score
GACATCAA	0.178
ACCACGAA	0.0971
CATTTTGG	0.124
AAATACGA	0.333
ATGTGATA	0.291
AGACGACC	0.0722
AGTCGCTC	-0.106
AATTCCAC	0.0539
CATGTCAG	0.0449
CTAAATTA	0.0644
CACGACAC	0.296
ACTCGTGA	0.162
AATCCAGT	0.0412
CTGGACCC	-0.279
CACGAGTC	0.0257
CCGCGAAC	0.00614
AGTTCGGG	0.0167
TAGAAGCA	-0.0239
GGTCGCCA	-0.074
AGAGTGGC	-0.251
AGTGTCAT	0.21
TGTTCGAA	-0.0208
CGTACGAG	0.343
AAGAAAAA	-0.0775
TCCGTTAA	0.0849

Sequence	PBM E-score
CATGATAA	0.356
CTGTCACA	0.138
CAGCTATA	-0.191
GATGGTGA	0.0135
GATTCGTA	0.262
AGGTCCAC	-0.0594
ACATACGG	0.3
CAGGATGA	0.197
ACGAATGA	0.304
CAATACTG	-0.239
TAGTGTCA	0.117
AGTATCAT	0.286
ACGTACGG	0.328
GCCGAAAA	0.173
CTAGTGAG	-0.0339
ACGGGCGA	-0.00147
CACGACGG	0.356
AACGTACA	0.0978
TAGACGAA	0.338
GACGTGCA	0.358
ATAACCAT	0.0871
AAGACATA	0.103
ACAGTGTC	-0.155
TCGTTCAA	0.357
CTGATATA	0.107

Sequence	PBM E-score
GAACGCGC	0.0459
ATACGGAG	0.0972
AGTGATAC	0.385
ACGTATCG	0.212
TCACGCCA	0.113
GCCGAAAC	-0.0478
GCCGTAAC	0.211
ATAATGAC	0.258
GCGTGGAA	-0.105
TCTACCAA	-0.0268
ATTAACCC	-0.086
AGGGTGGG	-0.0843
GGTGATCA	0.305
ACTCATCC	0.227
GCACCCAA	-0.239
CAAATCGC	-0.0589
GAGGGGGC	-0.346
AATCATCA	0.317
ATTCGTGA	0.15
CACGAAGA	0.316
ACCGTACC	0.118
CACGGTGA	0.308
ACGACGAC	0.292
GACGACAC	0.252
TTACGTAA	0.196

Sequence	PBM E-score
ACTTCAAG	0.0326
AGTATGAA	0.135
AGTGGTTA	0.0354
ATCTGTCA	0.212
ATAGTGAG	0.069
ACTTTGTA	0.0728
CAGACGAA	0.324
ACTAGTGC	0.104
ATAATGAT	0.344
AGTCGTCC	0.142
GGACGACA	0.299
GGCGTCAA	-0.206
GCTGATAA	0.0596
ATAATTAA	0.274
CCCGTACA	0.263
ACTGATGA	0.19
CAGCTTCG	0.0552
GCCGTAGC	0.0651
AACGGACG	0.065
ATGGAGAA	-0.0924
TGACGAAA	0.349
CGCAAACC	-0.124
CATCACGA	0.0436
ATCATTAA	0.307
GAGTATCC	0.0845

Sequence	PBM E-score
ATCGTTTA	0.321
AAATTGGC	-0.0692
CATCACTC	0.385
ATGATCTC	0.296
CCGTGCAG	0.192
CATTTATC	0.222
ACATGACA	0.256
ATCACGAA	0.256
AGAAACCT	-0.237
CGTACTCC	0.203
GTCACTTA	0.355
CAATGCCG	-0.0313
CCACCTAC	-0.011
AGGTGATA	0.357
AGACATCG	0.111
ACCGAGGT	-0.113
AGTGACTA	0.324
AATGCTCC	-0.223
GTTGATAA	0.199
CGAAAGGA	0.191
AGTCCCCG	-0.265
AACCGGTT	0.0655
ACGTCTAG	0.167
AGAATGAC	0.255
